Test results taken from PubChem BioAssay (NCATS).
“And” between values parts separate entries of the source, which are not always exact repeats. Identical values can stand only once. Records with an inconclusive call do not appear. The source made the active and inactive calls. Calls follow the shape of the dose curve; as a rule, active = well fitted inhibition curve with a large enough effect; inconclusive = small, poorly fitted or top-dose-only effect; inactive = no such curve, though single readings can be large or run the other way.

The compounds below were run against Tyrosine-protein kinase Yes (Homo sapiens) (UniProt P07947) (assay: qHTS for small molecule inhibitors of Yes1 kinase: Primary Screen (AID 686947; also: nearly all actives have a fitted effect of over 60% in size;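 as to activity change, negative = inhibition: plate controls were DMSO with enzyme for no effect and no-enzyme DMSO wells for full effect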)). Details: Yes1 kinase biochemical qHTS inhibition; series mostly up to 76.9 µM; activity change, negative = inhibition: at the top concentration.
Outline: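 In this qHTS format, inhibition is expressed relative to DMSO controls with enzyme (maximum) and without enzyme (minimum). The 60 min room-temperature reaction uses 0.1 mM ATP, with ADP detected by luminescence.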
Potency is read from the fitted curve at half-maximal effect.

Sequence of Tyrosine-protein kinase Yes (Homo sapiens) (P07947 whole entry, looked up): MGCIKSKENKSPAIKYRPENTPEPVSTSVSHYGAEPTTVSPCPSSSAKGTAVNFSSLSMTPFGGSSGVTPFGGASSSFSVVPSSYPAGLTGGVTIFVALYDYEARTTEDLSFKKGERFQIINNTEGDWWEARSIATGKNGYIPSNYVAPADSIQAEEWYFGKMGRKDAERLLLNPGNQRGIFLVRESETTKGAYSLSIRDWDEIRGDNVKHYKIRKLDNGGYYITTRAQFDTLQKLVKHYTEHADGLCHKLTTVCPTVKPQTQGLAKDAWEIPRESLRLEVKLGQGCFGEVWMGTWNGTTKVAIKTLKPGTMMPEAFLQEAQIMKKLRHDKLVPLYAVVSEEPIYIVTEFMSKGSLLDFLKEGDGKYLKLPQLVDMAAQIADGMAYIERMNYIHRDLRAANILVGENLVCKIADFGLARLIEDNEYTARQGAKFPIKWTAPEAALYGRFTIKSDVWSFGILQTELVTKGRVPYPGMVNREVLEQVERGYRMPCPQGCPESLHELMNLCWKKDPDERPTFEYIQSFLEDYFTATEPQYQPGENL

Row | SMILES | activity change, negative = inhibition | Potency
1 | COc1cccc(Nc2nccc(-c3cnn4ncccc34)n2)c1 | -40.5% (inactive) | –
2 | CN(C)C(=O)OC1CNC(C#Cc2cc3ncnc(Nc4ccc(OCc5cccc(F)c5)c(Cl)c4)c3s2)C1 (stereo not given) | – | 8.23 µM (active) and 7.33 µM (active)
3 | N#Cc1c(NC(=O)c2ccccc2F)sc2c1CCCC2 | 10.4% (inactive) | –
4 | CC(Oc1cc(-n2cnc3ccc(OC4CCN(C)CC4)cc32)sc1C(N)=O)c1ccccc1Cl (stereo not given) | – | 5.82 µM (active)
5 | Fc1cccc(COc2ccc(Nc3ncncc3C#Cc3ccccc3)cc2Cl)c1 | -16.3% (inactive) | –
6 | O=C(OC1CNC(C#Cc2cc3ncnc(Nc4ccc(OCc5cccc(F)c5)c(Cl)c4)c3s2)C1)N1CCOCC1 (stereo not given) | – | 6.54 µM (active)
7 | COc1ccc2c(-c3ccnc(Nc4cccc(OC(F)(F)F)c4)n3)cnn2n1 | – | 26 µM (active)
8 | COc1cccc(-c2c[nH]c3c(NN=Cc4ccncc4)ncnc23)c1 | – | 0.164 µM (active)
9 | COc1ccc(-c2cc(-c3cn[nH]c3-c3ccccn3)ccn2)cc1 | – | 14.6 µM (active)
10 | CS(=O)(=O)CCN(CC#N)Cc1ccc(-c2ccc3ncnc(Nc4ccc(OCc5cccc(F)c5)c(Cl)c4)c3c2)o1 | -18% (inactive) | –
11 | O=C1NC(=O)C(c2ccc(Cl)cc2)=C1Nc1ccc(Cl)c(C(=O)O)c1 | 4.93% (inactive) | –
12 | NC(=O)c1ccc2c(-c3ccnc(NCCCO)n3)c(-c3ccc(F)cc3)nn2c1 | – | 6.54 µM (active)
13 | CC1(C)CC(n2cnc(-c3ccc(F)cc3)c2-c2ccnc(N)n2)CC(C)(C)N1 | – | 5.19 µM (active)
14 | O=S1CCN(Cc2ccc(-c3ccc4ncnc(Nc5ccc(OCc6ccccc6)c(Cl)c5)c4c3)o2)CC1 | – | 0.368 µM (active)
15 | Cc1ccc(NC(=O)CC2CC2)cc1-c1ccc(C(=O)NCC2CC2)cc1 | 6.55% (inactive) | –
16 | CCN(CC)Cc1ccc(Nc2nccc(-c3cnn4ncccc34)n2)cc1 | – | 7.33 µM (active)
17 | CCn1c(-c2nonc2N)nc2c(C#CC(C)(C)O)nc(OC(CN)c3ccccc3)cc21 (stereo not given) | – | 0.654 µM (active)
18 | CS(=O)(=O)CCNCc1ccc(-c2ccc3ncnc(Nc4ccc(OCc5ccccc5)c(C(F)(F)F)c4)c3c2)o1 | -1.61% (inactive) | –
19 | Cc1nc(-c2ccccc2)n2nc(NCCCN3CCOCC3)ncc12 | – | 32.8 µM (active)
20 | CCn1c(-c2nonc2N)nc2c(C#CCN)ncc(OCCCN)c21 | -10.2% (inactive) | –

Row | SMILES | activity change, negative = inhibition | Potency
21 | CNC(=O)c1cncc(C=Cc2c(Cl)cccc2Cl)c1 | – | 0.823 µM (active)
22 | CS(=O)(=O)CCNCc1ccc(-c2ccc3ncnc(Nc4ccc(OCc5ccccc5)c(Br)c4)c3c2)o1 | – | 2.32 µM (active)
23 | Cc1ccc(-c2cc3c(NC(=O)C4CC4)ncnc3o2)cc1 | – | 0.733 µM (active)
24 | CC(C)(CO)CNC(=O)c1ccc2[nH]c(O)c(N=Nc3ccc(S(N)(=O)=O)cc3)c2c1 | – | 2.32 µM (active)
25 | Cc1ccc2c(-c3ccnc(Nc4cccc(C(F)(F)F)c4)n3)c(-c3ccccc3)nn2n1 | – | 0.146 µM (active)
26 | O=C(O)c1ccc(Oc2nccc(-c3c(-c4ccc(F)cc4)ncn3C3CCNCC3)n2)cc1 | 7.95% (inactive) | –
27 | CN1CCN(Cc2ccc(-c3cc4ncnc(Nc5ccc(OCc6cccc(F)c6)c(Cl)c5)c4s3)o2)CC1 | – | 0.823 µM (active)
28 | CCn1c(-c2nonc2N)nc2cncc(C(=O)N3CCNCC3)c21 | – | 1.46 µM (active)
29 | c1ccc(Cc2nc3ccc(Nc4ncnc5ccccc45)cc3[nH]2)cc1 | – | 1.16 µM (active)
30 | CCc1cccc(CC)c1C=Cc1cncc(C(=O)NC)c1 | – | 26 µM (active)
31 | NS(=O)(=O)c1cccc(Nc2cc(-c3ccc(F)cc3)[nH]n2)c1 | – | 3.68 µM (active)
32 | CCn1c(-c2nonc2N)nc2c(C#CC(C)(C)O)nc(OCCNC)cc21 | – | 8.23 µM (active)
33 | OCc1ccc(-c2nc(-c3ccc4c(c3)OCO4)c(-c3ccccn3)[nH]2)cc1 | -12.9% (inactive) | –
34 | Oc1cccc(-c2nc(-c3ccccc3)[nH]c2-c2ccncc2)c1 | – | 0.923 µM (active)
35 | COc1cccc(-n2cnc3c(NN=Cc4ccncc4)ncnc32)c1 | – | 0.582 µM (active)
36 | CS(=O)(=O)CCNCc1ccc(-c2ccc3ncnc(Nc4ccc(OCc5cccc(C(F)(F)F)c5)cc4)c3c2)o1 | – | 6.54 µM (active)
37 | CNC(=O)c1cc(-c2ccc(F)cc2)cc(-c2ccc(S(=O)(=O)N3CCCC3)cc2)c1N | 10.8% (inactive) | –
38 | c1ccc(COc2ccc(Nc3ncnc4ccc(-c5ccco5)cc34)cc2)cc1 | – | 3.68 µM (active)
39 | CCC(=O)Nc1ccc(C)c(-c2ccc(C(=O)NCC3CC3)cc2)c1 | 2.7% (inactive) | –
40 | Nc1ncnc2occ(-c3ccc(NC(=O)Nc4cccc(C(F)(F)F)c4)cc3)c12 | – | 1.64 µM (active)
